Experimental findings from PubChem BioAssay AID1376 (SRMLSC, 2008) are described below.

As a reminder, the inhibition is the drop in the measured response relative to a control, in per cent.

In all, about 220,000 compounds went through this assay and about 530 (0.24%) were called active. The sample holds actives, similar compounds and a random draw of the others, so the mix is not that of the screen. Cut-off read from the data, not from the text of the source: active = inhibition above about 13%; inconclusive = no clear call, values can overlap the other calls; inactive = below that. Results with a measured potency or affinity are listed apart.

The target of the assay is Bifunctional protein GlmU (Mycobacterium tuberculosis (strain ATCC 25618 / H37Rv)) (UniProt P9WMN3). The assay can be described thus: inhibition of mycobacterial GlmU enzyme – biochemical, glucosamine-1-phosphate acetyltransferase (AID 1376).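 Note: 0% = complete reaction with vehicle and 100% = reaction without substrate.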 The conditions noted are these: M. tuberculosis GlmU acetyltransferase enzyme assay; stronger effect = higher value;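 tested at 30 µM in the primary screen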.
Bifunctional protein GlmU (Mycobacterium tuberculosis (strain ATCC 25618 / H37Rv)), sequence (P9WMN3 whole entry, looked up): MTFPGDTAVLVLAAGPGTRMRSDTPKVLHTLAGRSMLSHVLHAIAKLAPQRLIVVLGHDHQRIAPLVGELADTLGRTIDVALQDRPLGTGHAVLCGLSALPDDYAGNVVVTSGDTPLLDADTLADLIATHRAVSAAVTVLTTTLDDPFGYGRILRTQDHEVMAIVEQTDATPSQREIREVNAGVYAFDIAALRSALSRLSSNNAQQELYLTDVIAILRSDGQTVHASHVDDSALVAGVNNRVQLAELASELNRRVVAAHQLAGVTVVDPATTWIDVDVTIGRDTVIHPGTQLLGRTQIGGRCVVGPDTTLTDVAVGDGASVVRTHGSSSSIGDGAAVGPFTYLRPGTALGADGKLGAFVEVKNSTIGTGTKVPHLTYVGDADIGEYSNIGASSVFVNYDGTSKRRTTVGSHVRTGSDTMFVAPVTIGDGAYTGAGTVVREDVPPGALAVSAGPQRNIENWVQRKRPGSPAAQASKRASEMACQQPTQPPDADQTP
In the case of `O=[N+]([O-])c1cccc(-c2csc(CS(=O)(=O)Cc3ccco3)n2)c1`, the inhibition was 1.82% (inactive).
For `COc1ccc(CN2C(=O)NC(=O)/C(=C/c3ccc([N+](=O)[O-])o3)C2=O)cc1` the value was 19.9% (active).
For `Cc1cc(C(=O)N/N=C/c2sc(N3CCOCC3)nc2-c2ccccc2)c(C)o1` the value was 6.62% (inactive).
Then `CCCCNC(=O)Oc1cc(CCl)on1`, with -3.53% (inactive); and `CCCCN(CC)CCNC(=O)c1cn(-c2ccc(Cl)cc2)c(=O)c2ccccc12`, with -2.06% (inactive).
Regarding `CSC1=NSC2=NC(=O)/C(=C/c3coc4ccc(O)cc4c3=O)C(=N)N12`, the inhibition was 21.3% (active).
Then `Cc1ccc(N=C2NC(=O)/C(=C/C=C/c3ccco3)S2)cc1`, with 4.9% (inactive); and `COc1ccc(C2(C)NC(=O)N(CC(=O)Nc3ccc(-c4nc5ccc(C)cc5s4)cc3)C2=O)cc1` (configuration not stated), with -4.16% (inactive).
For `CCOC(=O)c1c(C)[nH]c(C(=O)CSc2nc3ccccc3o2)c1C` the value was -3.5% (inactive); for `Cc1ccc(NC(=S)N/N=C2\CC(C)(C)Oc3ccc(O)cc32)cc1`, 0.56% (inactive).
Then `C=CCn1c(-c2c(C)nc3cc(C)ccn23)n[nH]c1=S`, with 0.98% (inactive); and `COc1cccc2c1OC1(C)CC2NC(=O)N1` (configuration not stated), with 7.2% (inactive).
For `O=C1CCN(c2ncccc2[N+](=O)[O-])CC1`, the inhibition was -2.93% (inactive).
For `O=C1/C(=C/c2cccc(Br)c2)SC(=S)N1/N=C/c1cc([N+](=O)[O-])ccc1O` the value was -5.24% (inactive); for `CCCCOC(=O)C1CN(c2ccccc2)N=C1C(C)=O` (configuration not stated), 3.69% (inactive).
Consider `O=C(CC1Sc2ccccc2NC1=O)Nc1cccc(C(=O)O)c1` (configuration not stated), for which the inhibition is -2.21% (inactive).
For `C/C(=N\NC(=O)c1ccccc1)c1ccccc1Br`, the inhibition is 3.08% (inactive).
Then `CCCN1C(=O)c2cc(C(=O)Nc3ccccc3OC)ccc2C1Nc1ccccc1OC` (configuration not stated), with -4.43% (inactive); and `O=C(CSc1nnc(-c2ccco2)c(-c2ccco2)n1)Nc1ccccc1`, with 13.4% (active).
Turning to `COC(=O)c1nnn(-c2nc(N3CCOCC3)nc(N3CCOCC3)n2)c1C`, the inhibition is 0.09% (inactive).
For `CN(C(=O)CCc1nnc(Cc2ccc(-c3ccccc3)cc2)o1)C1CCOCC1` the value was 2.22% (inactive).
Then `CCOC(=O)c1cnc(SCC#N)nc1N`, with 0.91% (inactive); and `O=C(O)c1ccc(N=Nc2c(O)[nH]c3cc(Cl)ccc23)cc1`, with 11% (inactive); and `O=C(CCC(=O)c1cccs1)Nc1nnc(C2CC2)s1`, with 2.51% (inactive).
For `Cc1ccccc1CN1C(=O)c2ccccc2Sc2ccc(C(=O)O)cc21` the value was -2.8% (inactive); for `Cc1ccc(-c2nnn(CC(=O)N(Cc3ccco3)C(C(=O)NC(C)(C)C)c3ccc(C)o3)n2)o1` (configuration not stated), 13% (active).
Regarding `CCN(CC)C(=O)c1ccc2c(c1)C1C(Cl)C(Sc3ccccc3[N+](=O)[O-])CC1C(C(=O)O)N2` (configuration not stated), the inhibition was -0.47% (inactive).
For the molecule `COc1cc(/C=C2\SC(c3ccc(C)cc3)=NC2=O)ccc1O`, the inhibition is 7.11% (inactive).
Then `CCCCC(=O)Nc1ncc(Br)s1`, with 0.1% (inactive); and `COC(=O)Cc1c(C)c2ccc(OCc3nn[nH]n3)c(C)c2oc1=O`, with 0.72% (inactive); and `CC(=O)Nc1ccc2cc3ccc(NC(C)=O)cc3nc2c1`, with 29.2% (active).
For `Oc1ccc(/C=N/NC(=S)Nc2cccnc2)c(O)c1` the value was 3.56% (inactive); for `CC(C)C1NC(=S)N(C2CCCCC2)C1=O` (configuration not stated), 1.15% (inactive); for `CCc1ccc(OCC(=O)c2c(O)c3ccccc3oc2=O)cc1`, -0.96% (inactive).
For `Cc1ccc(N2C(=O)CS/C2=C(\C(Cl)=C(Cl)Cl)[N+](=O)[O-])cc1` the value was 12.9% (active); for `O=C(/C=C/c1ccco1)Nc1ccc(Oc2ccc(Cl)cc2)cc1`, 2.3% (inactive); for `Cc1ccc(C)c(S(=O)(=O)NCCOC(=O)Nc2sc(=S)n(C)c2C)c1`, 6.71% (inactive).
As to `C/C(C/C(C)=C1/SC(=S)NC1=O)=C1\SC(=S)NC1=O`, the inhibition was 49% (active).
Then `CCSc1nc2c(c(=O)[nH]c(=O)n2C)n1CC(O)COc1ccccc1` (configuration not stated), with -3.27% (inactive); and `COc1ccc(Nc2nnc(SCc3cc([N+](=O)[O-])cc4c3OCOC4)s2)cc1`, with -5.67% (inactive); and `O=C(CN1CCN(c2ccc(Cl)cc2)CC1)NCc1ccccc1`, with 1.83% (inactive).
As to `CCOC(=O)C1=C(NC#N)OC(C)=C(C)C1c1ccc(O)cc1` (configuration not stated), the inhibition was -6.11% (inactive).
Then `COc1ccc2nc3sc(C(=O)NCCN4CCc5ccccc5C4)cc3cc2c1`, with 15% (active).
Then `CC(C)(CNc1ccc([N+](=O)[O-])cc1Cl)CNS(C)(=O)=O`, with -2.7% (inactive); and `COC(=O)c1cc(C#N)c(Oc2ccc(OC)cc2)nc1C`, with 8.02% (inactive); and `Cc1ccc(-n2nc3c(c2NC(=O)c2cccs2)CSC3)cc1`, with 19.6% (active).
In the case of `CC1CCc2ccc(F)cc2N1S(=O)(=O)c1cccs1` (configuration not stated), the inhibition was 3.23% (inactive).
With `C=CCn1c(O)c(C=Nc2c(C)n(C)n(-c3ccccc3)c2=O)c(=O)[nH]c1=O`, the inhibition is -2.53% (inactive).
For `Cc1c2cc(O)c(=O)cc-2oc2cc(O)c(O)cc12` the value was 27.1% (active).
On to `Cc1ccc(N2C(=O)NC(=O)/C(=C\c3ccc([N+](=O)[O-])o3)C2=O)cc1`, for which the inhibition was 12.4% (inactive).
Then `Cc1nn(Cc2c(Cl)cccc2Cl)c(C)c1NC(=O)CCCn1nc([N+](=O)[O-])c(Cl)c1C`, with 0.47% (inactive); and `Cc1cccc(CN2C(=O)c3ccccc3Sc3ccc(C(=O)O)cc32)c1`, with 14.3% (active).
As for `O=C1C2C3C=CC(CC3)C2C(=O)N1/N=C/c1c(O)ccc2ccccc12` (configuration not stated), the inhibition was -1.22% (inactive).
Consider `Cc1nc2c(=O)n(-c3ccc(F)c(Cl)c3)nc(C)c2s1`, for which the inhibition is -1.25% (inactive).
For `CCc1ccc(CN(C)CCc2ccccn2)cc1` the value was 1.82% (inactive).
On to `Cc1c(Cl)cccc1-n1c(SCC(=O)N2CCC(C(=O)O)CC2)nnc1-c1ccncc1`, for which the inhibition is -2.06% (inactive).
As for `COc1cc2c(C#N)c(N3CCCCC3)nc(N)c2c(N)n1`, the inhibition is -2.38% (inactive).
Then `N=C1/C(=C/c2cccn2CCOc2ccccc2)C(=O)N=C2SC=C(c3ccccc3)N12`, with 2.69% (inactive).
Then `CCCCNC(=O)Nc1nc2ccccc2s1`, with 5.87% (inactive); and `N=C1/C(=C/c2ccc(-c3cccc(C(=O)O)c3)o2)C(=O)N=C2SC=C(c3ccccc3)N12`, with 53.6% (active).
For `O=C(NCC1(N2CCCCC2)CCCCC1)c1ccc(S(=O)(=O)N2CCCC2)cc1` the value was 7.41% (inactive); for `Cc1ccc(C(=O)N/C(=C\c2ccccc2)C(=O)NCc2cccnc2)cc1`, -0.7% (inactive).
Take `O=C(O)c1cccc(-n2cccc2/C=C2\SC(=O)N(Cc3ccccc3F)C2=O)c1`: the inhibition was 14.4% (active).
For `Nc1c(C(=O)c2ccc(F)cc2)oc2ccccc12` the value was 1.74% (inactive).
Consider `COCCn1nnnc1C(C(C)C)N(Cc1cccnc1)Cc1cc2cc(OC)ccc2[nH]c1=O` (configuration not stated), for which the inhibition was 0.94% (inactive).
For the molecule `COc1ccc(NC(=O)c2cccs2)cc1`, the inhibition was -2.83% (inactive).
Then `O=C(O)c1ccc(N/N=C/C2=Cc3ccccc3OC2)cc1`, with 14.4% (active); and `COC(=O)Cc1c(O)ccn(Cc2ccc3c(c2)OCO3)c1=O`, with -0.24% (inactive).
As to `Cc1ccc(O)c(CCc2ccccc2)n1`, the inhibition is -3.57% (inactive).
Turning to `CC(=O)N=c1sc2ccccc2n1C`, the inhibition was -1.3% (inactive).
Consider `CCCc1ccc(C(=O)NC(=O)c2ccccc2O)cc1`, for which the inhibition was 2.73% (inactive).
Then `CCCCn1c(-c2csc(C(C)C)c2)n[nH]c1=S`, with -1.43% (inactive); and `Cc1cccc(C)c1NS(=O)(=O)c1ccc2c(c1)NC(=O)CO2`, with 7.49% (inactive).
Then `O=C(Nc1cccc(C(F)(F)F)c1)N1CCN(C(=O)Nc2cccc(C(F)(F)F)c2)CC1`, with -0.83% (inactive).
Consider `COc1ccc2c(OC)cc(-c3ccccc3)nc2c1`, for which the inhibition was 3.08% (inactive).
As to `CCn1c(-c2ccc(N)cc2)nc2ccccc21`, the inhibition was 4.62% (inactive).
Then `CCOc1ccccc1Cn1c(=O)sc2ccccc21`, with -0.39% (inactive); and `O=C(NCc1ccc(F)cc1)c1ccc(CS(=O)(=O)Cc2ccc(F)cc2)o1`, with 0.32% (inactive).
For `O=C(O)c1cccc(-n2cccc2/C=C2/NC(=O)N(c3ccc(Cl)cc3)C2=O)c1` the value was 68.6% (active); for `CCOc1cc(C2C(C(=O)OC)=C(C)N=C3SC(C)C(=O)N32)ccc1OC(C)=O` (configuration not stated), -1.96% (inactive).
For `CCCC(=O)Nc1c(C)nn(C(=O)CCC)c1C` the value was 9.51% (inactive); for `COc1ccc2cc3cc(C(=O)NCCN4CCc5ccccc5C4)sc3nc2c1`, 4.04% (inactive); for `CCOC(=O)c1cnc(-n2nc(C)cc2C)nc1Oc1ccc(C(=O)OC)cc1`, -2.28% (inactive).
On to `CC(C)=C1C(=O)NN(c2cccc(Cl)c2)C1=O`, for which the inhibition is 3.03% (inactive).
Then `CC[n+]1c(/C=C/c2ccc(N(C)C)cc2)ccc2ccccc21`, with 2.12% (inactive).
Then `O=C(c1ccccc1)c1ccccc1C(=O)N1CCOCC1`, with -1.73% (inactive); and `CC12CC(NC(=O)N1c1ccc(C(=O)N3CCN(c4ccc(F)cc4)CC3)cc1)c1ccccc1O2` (configuration not stated), with -2.33% (inactive); and `Cc1ccc(C)n1-c1ccc(C(=O)O)cc1`, with 11.1% (inactive).
Turning to `O=C(NCCCn1ccnc1)C1CC(c2ccccc2Cl)=NO1` (configuration not stated), the inhibition is -2.77% (inactive).
As to `COc1ccc(NC(=O)c2cc3nc(-c4ccccc4)cc(-c4ccccc4)n3n2)c(OC)c1`, the inhibition was 20.8% (active).
Then `CCN(C(=O)CN1CCN(S(=O)(=O)c2ccccc2C(F)(F)F)CC1)c1c(N)n(Cc2ccccc2)c(=O)[nH]c1=O`, with -6.69% (inactive).
For `O=C/C(=C\Nc1ccc(Cl)cn1)c1nc2ccccc2o1` the value was 0.28% (inactive).
